Assay outcomes from PubChem BioAssay.
FAS TE block = blocks the thioesterase domain of human fatty acid synthase; P49327; recombinant FAS-TE, OMFH fluorogenic substrate, fluorescence endpoint; inhibition, % at 15 µM; 360,000 compounds, 0.67% hits; AID 602261;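 active means compounds whose normalised, plate-corrected inhibition of enzyme fluorescence in the single-dose primary screen is 50% or more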
NadD block = NadD (S. aureus) enzyme inhibition | purified NadD enzyme, colorimetric absorbance read-out | inhibition, % at 20 µM | 360,000 compounds, 0.78% hits; in the data active means inhibition above about 26%
CendR NRP1 mod = alters CendR peptide binding to human NRP-1 | O14786 | FAM-RPARPAR peptide binding to NRP-1, fluorescence polarization | inhibition, % at 25 µM | AID 602438 | 360,000 compounds, 0.85% hits;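 active means inhibition or corrected inhibition above about 18%, plus a signal ratio from 0.5 to 1.5, limit read from the data, passing the limit was not always enough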
CRFBP-R2 block = blocks CRF-induced signaling of the CRF-BP/CRF-R2 complex; inhibition, % at 11.8 µM; HEK293 CRF-R2/CRF-BP, CRF-induced calcium fluorescence; AID 588475; 350,000 compounds, 0.59% hits;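 active means inhibition of the ligand-induced calcium signal above about 50% at the single tested concentration, limit read from the data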
Myeloid diff MLP = promotes myeloid progenitor differentiation; ER-HoxA9 myeloid progenitors, lysozyme-GFP differentiation, flow cytometry; calls only at 10 µM; 360,000 compounds, 1% hits; AID 624256;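 active means normalized GFP-positive differentiation at or above the plate's own cutoff, the solvent-only control mean plus 3 SD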;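 further: cells exposed to compound for four days before flow analysis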
Numbers stand for hits. Shown are actives, neighbours in structure and some others; about 3.6% of the full set was active somewhere.

O=c1[nH][nH]cc1C=Nc1ccc(Cl)cc1 was read as FAS TE block inactive, NadD block inactive, CendR NRP1 mod inactive, CRFBP-R2 block 72 and Myeloid diff MLP inactive.
For CCN(CCS(=O)(=O)c1ccc(Cl)cc1)C(=O)Nc1ccc(Cl)cc1 the results were FAS TE block inactive, NadD block inactive, CendR NRP1 mod inactive, CRFBP-R2 block inactive and Myeloid diff MLP inactive.
For Cc1cccc(-c2nnc(SCC#N)n2C)c1 the results were FAS TE block inactive, NadD block inactive, CendR NRP1 mod inactive, CRFBP-R2 block inactive and Myeloid diff MLP inactive.
For CCCc1nnc(NC(=O)CCC(=O)NCc2ccccc2OC)s1 the results were FAS TE block inactive, NadD block inactive, CendR NRP1 mod inactive, CRFBP-R2 block inactive and Myeloid diff MLP inactive.
CCOC(=O)[C@H]1[C@H]2COc3ccc(OC)cc3[C@@H]2N2C(=O)c3cc(OC)ccc3NC(=O)[C@@]12C was read as FAS TE block inactive, NadD block inactive, CendR NRP1 mod inactive, CRFBP-R2 block inactive and Myeloid diff MLP inactive.
`CCN(CC)C(=O)CSc1nc2ccccc2c(=O)n1CC` gave FAS TE block inactive, NadD block inactive, CendR NRP1 mod inactive, CRFBP-R2 block inactive and Myeloid diff MLP inactive.
Screening S=C(NCc1ccc(Cl)cc1)NC1CCN(Cc2ccccc2)CC1 returned FAS TE block inactive, NadD block inactive, CendR NRP1 mod inactive, CRFBP-R2 block inactive and Myeloid diff MLP inactive.
`Cc1ccccc1C(=O)NCC(=O)OC1CCCCC1=O` (stereo not drawn) gave FAS TE block inactive, NadD block inactive, CendR NRP1 mod inactive, CRFBP-R2 block 67.8 and Myeloid diff MLP inactive.
For CCOc1ccccc1NC(=O)C1CCCN1S(=O)(=O)c1ccccc1C(F)(F)F (stereo not drawn) the results were FAS TE block inactive, NadD block inactive, CendR NRP1 mod inactive, CRFBP-R2 block 82 and Myeloid diff MLP inactive.
`COC(=O)c1c(NC(=O)c2ccccc2OC)sc(C(=O)N2CCOCC2)c1C` gave FAS TE block inactive, NadD block inactive, CendR NRP1 mod inactive, CRFBP-R2 block inactive and Myeloid diff MLP inactive.
Cc1ccc(CN2C(=O)CCC2C(=O)NC2CC2)cc1 (stereo not drawn) was read as FAS TE block inactive, NadD block inactive, CendR NRP1 mod 26.5, CRFBP-R2 block inactive and Myeloid diff MLP inactive.
Cc1ccc(NC(=O)c2ncn(CCCNCCCc3ccccc3)n2)cc1C was read as FAS TE block inactive, NadD block inactive, CendR NRP1 mod 33, CRFBP-R2 block inactive and Myeloid diff MLP inactive.
COc1ccc(OC)c(NC(=O)C(=O)N/N=C/c2ccccc2[N+](=O)[O-])c1 was read as FAS TE block inactive, NadD block inactive, CendR NRP1 mod inactive, CRFBP-R2 block inactive and Myeloid diff MLP inactive.
`COC(=O)c1sc(NC(=O)c2ccc([N+](=O)[O-])o2)c(C#N)c1C` gave FAS TE block inactive, NadD block inactive, CendR NRP1 mod inactive, CRFBP-R2 block 74 and Myeloid diff MLP inactive.
Screening N#Cc1c(-c2ccc(Cl)cc2)n(O)c2ccccc12 returned FAS TE block inactive, NadD block inactive, CendR NRP1 mod inactive, CRFBP-R2 block 62.8 and Myeloid diff MLP inconclusive.
Screening CC1(C)S[C@@H]2[C@H](NC(=O)COc3ccccc3)C(=O)N2C1C(=O)OCC1CCCCC1 (stereo partly drawn) returned FAS TE block inactive, NadD block inactive, CendR NRP1 mod 25.4, CRFBP-R2 block inactive and Myeloid diff MLP inactive.
Cc1cc2nc(-c3ccc(Cl)cc3)c(CC3CCCCC3)n2c(C)c1Br was read as FAS TE block inactive, NadD block inactive, CendR NRP1 mod inactive and Myeloid diff MLP inactive.
Screening COC/C=C/C1=CC2=CC(=O)C(C)(OC(=O)c3cnc4ccccc4n3)C(=O)C2=CN1CC1CC1 (stereo not drawn) returned FAS TE block inactive, NadD block inactive, CendR NRP1 mod 29.3, CRFBP-R2 block inactive and Myeloid diff MLP inconclusive.
Screening S=C(Nc1ccccc1)N1CCCCCC1 returned FAS TE block inactive, NadD block inactive, CendR NRP1 mod inactive, CRFBP-R2 block inactive and Myeloid diff MLP inactive.
Screening C/C=C/c1ccc(OCCn2nnc3ccccc32)c(OC)c1 returned FAS TE block inactive, NadD block inactive, CendR NRP1 mod inactive, CRFBP-R2 block inactive and Myeloid diff MLP inactive.
Screening Nc1nc(-c2ccccc2)cs1 returned FAS TE block inactive, NadD block inactive, CendR NRP1 mod inactive, CRFBP-R2 block inactive and Myeloid diff MLP inactive.
